We go through 23 molecules from PubChem BioAssay (Tox21).

The nature of assay [1]: qHTS assay to identify small molecule antagonists of the thyroid receptor (TR) signaling pathway - cell viability counter screen (AID 743064). Note: nearly all actives have a fitted effect of over 50% in size. In a few lines:
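Same-well viability check: GH3.TRE-Luc cells stimulated with 1 nM T3 alongside test compound for 23.5 h, followed by CellTiter-Fluor fluorescence.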
In general terms: qHTS replaces the single test concentration by a dilution series.

Assay [2] in a line: qHTS assay to identify small molecule antagonists of the thyroid receptor (TR) signaling pathway (AID 743065). Note: series mostly up to about 70 µM; nearly all actives have a fitted effect of over 55% in size. In a few lines:
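Antagonism measured as loss of luciferase signal in GH3 cells stably carrying a TRE-luciferase reporter, co-treated with compound and T3 (1 nM final) for 23.5 h at 37 C. Viability was read in the same well by CellTiter-Fluor.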

For assay [3], the system named is thyroid hormone receptor (rat, GH3 cells). Kind of assay: qHTS assay to identify small molecule agonists of the thyroid receptor (TR) signaling pathway (AID 743066; calls by dose curve).
Assay [4] concerns the target Estrogen receptor (Homo sapiens) (UniProt P03372). As to the kind of experiment: qHTS assay to identify small molecule antagonists of the estrogen receptor alpha (ER-alpha) signaling pathway (AID 743069; active = well fitted curve in the direction sought with a large enough effect in the signal ratio in the repeat runs, not every such curve was filed as active; the % refers to the signal ratio). A digest of the protocol:
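Compound effects are measured against 17beta-estradiol stimulation in HEK293 cells with a UAS-controlled beta-lactamase reporter for ER-alpha. Exposure lasts 18 hr at 37C; LiveBLAzer B/G FRET substrate follows for 2 hr at room temperature.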

Assay [5] in a line: qHTS assay to identify small molecule antagonists of the estrogen receptor alpha (ER-alpha) signaling pathway - cell viability counter screen (AID 743074; calls by dose curve;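 note: HEK293 cells carrying ER-alpha-UAS-bla reporter stimulated with 17beta-estradiol; nearly all actives have a fitted effect of over 45% in size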).
In assay [6] the target is Estrogen receptor (Homo sapiens) (UniProt P03372). As to the kind of experiment: qHTS assay to identify small molecule agonists of the estrogen receptor alpha (ER-alpha) signaling pathway (AID 743075; calls by dose curve).
For assay [7] the target is unchanged. As to the kind of experiment: qHTS assay to identify small molecule agonists of the estrogen receptor alpha (ER-alpha) signaling pathway using the BG1 cell line (AID 743079). Note: nearly all actives have a fitted effect of over 20% in size. Note: potency is the fitted concentration of half-maximal effect.
The nature of assay [8]: qHTS assay to identify small molecule antagonists of the estrogen receptor alpha (ER-alpha) signaling pathway using the BG1 cell line (AID 743080; calls by dose curve;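 note: BG1 cells stimulated with 17beta-estradiol alongside compound; series mostly up to about 70 µM; nearly all actives have a fitted effect of over 25% in size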). A digest of the protocol: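 After 5 days in phenol-red-free 10% charcoal-stripped FBS medium, BG1-Luc-4E2 cells were seeded, left 24 h at 37 C, co-treated with compounds and 17beta-estradiol for 21.5 h, then assayed for viability and luciferase.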

Assay [9] can be described thus: qHTS assay to identify small molecule antagonists of the estrogen receptor alpha (ER-alpha) signaling pathway using the BG1 cell line - cell viability counter screen (AID 743081).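 Note: compound given together with 17beta-estradiol as the ER stimulus; series mostly up to about 70 µM; nearly all actives have a fitted effect of over 45% in size.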
For a further assay, the target named is Aromatase (Homo sapiens) (UniProt P11511). Kind of assay: qHTS assay to identify aromatase inhibitors (AID 743083). Note: series mostly up to about 70 µM; nearly all actives have a fitted effect of over 55% in size.

Results filed as inconclusive are left out. A number with no mark means an inactive call. Activity calls are given as the source filed them. Unless noted, calls come from the whole dose curve; as a rule, active = well fitted curve in the direction sought with a large enough effect in the repeat runs; inconclusive = weak or mixed curves; inactive = no such curve, though single readings can be large; an effect the other way counts as inactive or inconclusive.

Chain of Aromatase (Homo sapiens) (P11511 whole entry, looked up): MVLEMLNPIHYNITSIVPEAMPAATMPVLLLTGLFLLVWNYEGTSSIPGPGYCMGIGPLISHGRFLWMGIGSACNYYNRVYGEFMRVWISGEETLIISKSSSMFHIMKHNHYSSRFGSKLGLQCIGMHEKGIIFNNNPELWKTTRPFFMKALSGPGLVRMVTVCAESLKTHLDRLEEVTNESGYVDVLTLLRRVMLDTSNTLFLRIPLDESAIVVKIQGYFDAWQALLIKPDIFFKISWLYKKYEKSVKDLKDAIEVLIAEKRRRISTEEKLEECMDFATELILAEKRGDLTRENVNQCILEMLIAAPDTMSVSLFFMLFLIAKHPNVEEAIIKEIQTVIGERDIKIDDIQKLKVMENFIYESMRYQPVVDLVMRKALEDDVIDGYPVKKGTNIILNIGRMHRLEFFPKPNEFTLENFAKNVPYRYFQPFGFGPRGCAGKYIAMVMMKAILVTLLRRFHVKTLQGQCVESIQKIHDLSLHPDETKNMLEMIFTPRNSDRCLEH
Chain of Estrogen receptor (Homo sapiens) (P03372 whole entry, looked up): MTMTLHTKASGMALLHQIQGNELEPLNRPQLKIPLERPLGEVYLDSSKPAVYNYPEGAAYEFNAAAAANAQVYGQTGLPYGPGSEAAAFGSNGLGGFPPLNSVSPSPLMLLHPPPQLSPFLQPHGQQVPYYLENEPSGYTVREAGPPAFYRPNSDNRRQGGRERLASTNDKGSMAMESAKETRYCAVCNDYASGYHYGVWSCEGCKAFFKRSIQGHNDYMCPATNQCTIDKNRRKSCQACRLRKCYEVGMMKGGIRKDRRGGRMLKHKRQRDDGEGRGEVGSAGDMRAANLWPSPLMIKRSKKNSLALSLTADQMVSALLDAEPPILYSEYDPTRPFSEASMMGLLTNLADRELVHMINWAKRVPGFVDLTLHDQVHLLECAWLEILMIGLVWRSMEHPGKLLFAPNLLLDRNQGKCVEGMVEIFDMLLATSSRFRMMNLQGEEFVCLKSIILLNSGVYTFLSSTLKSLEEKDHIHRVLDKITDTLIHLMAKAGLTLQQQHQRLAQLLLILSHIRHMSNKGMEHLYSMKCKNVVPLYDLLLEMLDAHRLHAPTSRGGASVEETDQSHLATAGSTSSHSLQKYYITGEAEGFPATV

On to `O=C(O)Cc1cn(-c2ccccc2)nc1-c1ccc(Cl)cc1`, for which the Potency result (in assay [1]; in [2]; in assay [7]; in [8]; with Aromatase (Homo sapiens)) was “inactive” each time. For the same molecule, the call in [3], in [4], in assay [5], in assay [6] and in assay [9] was inactive.

Take `N[C@@H](CCC(=O)Nc1ccc([N+](=O)[O-])cc1)C(=O)O`: the Potency result (in assay [1]; in assay [2]; in [7]; in assay [8]; in the assay with Aromatase (Homo sapiens)) was “inactive” in each case. Further, the outcome in [3], in assay [4], in assay [5], in [6] and in assay [9] was inactive.

`O=C(NCCc1c[nH]c2ccccc12)c1cccnc1`: the Potency result in assay [1], in assay [2], in assay [7] and in assay [8] was “inactive” each time. Also, the result in [3], in assay [4], in assay [5], in assay [6] and in assay [9] was inactive.

Regarding `CCCCCCCCC(=O)Cl`, the Potency entry (in assay [1]; in assay [2]; in assay [7]; in [8]; in the assay with Aromatase (Homo sapiens)) was “inactive” throughout. In addition, the call in [3], in assay [4], in assay [5], in [6] and in assay [9] was inactive.

For the molecule `CN(C)CCOCCO`, the Potency result (in [1]; in [2]; in assay [7]; in assay [8]; in the assay with Aromatase (Homo sapiens)) was “inactive” throughout. Also, the outcome in assay [3], in assay [4], in [5], in assay [6] and in [9] was inactive.

For the molecule `C=C(C)C(=O)OCc1ccccc1`, the Potency entry (in assay [1]; in assay [2]; in assay [7]; in assay [8]; in the assay with Aromatase (Homo sapiens)) was “inactive” each time. Also, the molecule was called inactive in assay [3], in assay [4], in assay [5], in assay [6] and in assay [9].

In the case of `NC(CO)C(=O)NNCc1ccc(O)c(O)c1O` (stereo not drawn), the Potency result (in assay [1]; in assay [2]; in assay [7]; in assay [8]; with Aromatase (Homo sapiens)) was “inactive” in each case. The result in [3], in [4], in [5], in assay [6] and in assay [9] was inactive.

On to `CC(C)NCC(O)COc1ccc(COCCOC(C)C)cc1` (stereo not drawn), for which the Potency result in assay [1], in assay [2], in [7] and in assay [8] was “inactive” in each case. Also, the molecule was called inactive in [3], in [4], in assay [5], in assay [6] and in [9].

Consider `CN1C(C)(C)CCCC1(C)C`, for which the Potency entry (in assay [1]; in assay [2]; in [7]; in assay [8]; in the assay with Aromatase (Homo sapiens)) was “inactive” each time. For the same molecule, the molecule was classed as inactive in assay [3], in assay [4], in [5], in assay [6] and in [9].

Regarding `C=C(C)C(=O)OCCOP(=O)(O)OCCOC(=O)C(=C)C`, the Potency entry (in [1]; in [2]; in assay [7]; in [8]; in the assay with Aromatase (Homo sapiens)) was “inactive” in each case. Besides, the result in [3], in assay [4], in assay [5], in [6] and in [9] was inactive.

For `CCCCCCCCOS(=O)(=O)O`, the Potency entry (in [1]; in [2]; in assay [7]; in [8]; with Aromatase (Homo sapiens)) was “inactive” in each case. Besides, the molecule was classed as inactive in assay [3], in assay [4], in [5], in assay [6] and in assay [9].

On to `O=C(OCC(COC(=O)c1cccnc1)(COC(=O)c1cccnc1)COC(=O)c1cccnc1)c1cccnc1`, for which the Potency entry (in assay [1]; in assay [2]; in assay [7]; in assay [8]; in the assay with Aromatase (Homo sapiens)) was “inactive” in each case. The call in [3], in assay [4], in [5], in assay [6] and in assay [9] was inactive.

As to `COP(=O)(OC)OC(c1ccc(Cl)cc1)P(=O)(OC)OC` (stereo not drawn), the Potency result (in [1]; in [2]; in assay [7]; in assay [8]; in the assay with Aromatase (Homo sapiens)) was “inactive” in each case. The outcome in [3], in [4], in assay [5], in [6] and in [9] was inactive.

For `O=C1c2ccccc2C(=O)c2cc(S(=O)(=O)O)ccc21`, the Potency result (in assay [1]; in [2]; in assay [7]; in assay [8]; in the assay with Aromatase (Homo sapiens)) was “inactive” each time. For the same molecule, the call in assay [3], in assay [4], in assay [5], in [6] and in [9] was inactive.

For `O=C1c2ccccc2C(=O)N1CCl`, the Potency result (in [1]; in assay [2]; in assay [7]; in [8]; with Aromatase (Homo sapiens)) was “inactive” in each case. For the same molecule, the molecule was classed as inactive in [3], in assay [4], in [5], in assay [6] and in [9].

With `COc1ccc(-c2cc(=O)c3c(O)cc(O[C@@H]4O[C@H](CO[C@@H]5O[C@@H](C)[C@H](O)[C@@H](O)[C@H]5O)[C@@H](O)[C@H](O)[C@H]4O)cc3o2)cc1O`, the Potency result (in [1]; in [2]; in assay [7]; in [8]; in the assay with Aromatase (Homo sapiens)) was “inactive” each time. For the same molecule, the outcome in assay [3], in [4], in assay [5], in [6] and in assay [9] was inactive.

For the molecule `CC(C)CCCC(C)(C)O`, the Potency entry (in assay [1]; in assay [2]; in assay [7]; in [8]; in the assay with Aromatase (Homo sapiens)) was “inactive” in each case. Besides, the outcome in assay [3], in assay [4], in assay [5], in assay [6] and in [9] was inactive.

For the molecule `CC[C@H](C)C(=O)O[C@H]1C[C@H](O)C=C2C=C[C@H](C)[C@H](CC[C@@H](O)C[C@@H](O)CC(=O)O)[C@H]21`, the Potency entry (in assay [1]; in assay [2]; in assay [7]; in assay [8]; with Aromatase (Homo sapiens)) was “inactive” in each case. Moreover, the molecule was classed as inactive in [3], in [4], in [5], in [6] and in [9].

As for `CCCCCCCCSCC`, the Potency entry (in [1]; in assay [2]; in [7]; in assay [8]; in the assay with Aromatase (Homo sapiens)) was “inactive” in each case. Moreover, the molecule was called inactive in [3], in assay [4], in assay [5], in assay [6] and in [9].

For `O=C1O[C@@H]2[C@@H](O)[C@H](O)O[C@@H]2[C@H]1O`, the Potency result (in [1]; in assay [2]; in assay [7]; in assay [8]; in the assay with Aromatase (Homo sapiens)) was “inactive” in each case. Besides, the call in assay [3], in assay [4], in assay [5], in [6] and in assay [9] was inactive.

As to `CN(C)c1ccc(C=O)cc1`, the Potency result (in [1]; in assay [2]; in assay [8]; in the assay with Aromatase (Homo sapiens)) was “inactive” throughout. In addition, the molecule was called inactive in assay [3], in assay [4], in assay [5], in assay [6] and in assay [9]. Besides, the Potency in [7] was 54.5 µM (active).

For the molecule `CC(=O)NCc1c(I)c(NC(C)=O)c(I)c(C(=O)O)c1I`, the Potency entry (in [1]; in assay [2]; in [8]; with Aromatase (Homo sapiens)) was “inactive” each time. The molecule was classed as inactive in [3], in assay [4], in assay [5], in [6] and in [9]. Besides, the Potency in assay [7] was 13.3 µM (active).

Consider `Nc1ccc2cc(S(=O)(=O)O)cc(O)c2c1`, for which the Potency entry (in [1]; in assay [2]; in assay [7]; in [8]; with Aromatase (Homo sapiens)) was “inactive” throughout. The molecule was classed as inactive in assay [3], in assay [4], in assay [5], in assay [6] and in [9].
